Legend:
Test in all cases: log2 ratio of Biotin-Ahx-Ub-VS probe labelling (fragment/DMSO); higher = less target engagement (more negative = stronger competition), active = hit call of the paper (q ≤ 0.05, log2 ratio ≤ -1)
Conditions in all cases: compound concentration: 200 uM; treatment time: 3 h
[1] = target: T1, ALG13 (UniProt Q9NP73)
T1 sequence (whole entry): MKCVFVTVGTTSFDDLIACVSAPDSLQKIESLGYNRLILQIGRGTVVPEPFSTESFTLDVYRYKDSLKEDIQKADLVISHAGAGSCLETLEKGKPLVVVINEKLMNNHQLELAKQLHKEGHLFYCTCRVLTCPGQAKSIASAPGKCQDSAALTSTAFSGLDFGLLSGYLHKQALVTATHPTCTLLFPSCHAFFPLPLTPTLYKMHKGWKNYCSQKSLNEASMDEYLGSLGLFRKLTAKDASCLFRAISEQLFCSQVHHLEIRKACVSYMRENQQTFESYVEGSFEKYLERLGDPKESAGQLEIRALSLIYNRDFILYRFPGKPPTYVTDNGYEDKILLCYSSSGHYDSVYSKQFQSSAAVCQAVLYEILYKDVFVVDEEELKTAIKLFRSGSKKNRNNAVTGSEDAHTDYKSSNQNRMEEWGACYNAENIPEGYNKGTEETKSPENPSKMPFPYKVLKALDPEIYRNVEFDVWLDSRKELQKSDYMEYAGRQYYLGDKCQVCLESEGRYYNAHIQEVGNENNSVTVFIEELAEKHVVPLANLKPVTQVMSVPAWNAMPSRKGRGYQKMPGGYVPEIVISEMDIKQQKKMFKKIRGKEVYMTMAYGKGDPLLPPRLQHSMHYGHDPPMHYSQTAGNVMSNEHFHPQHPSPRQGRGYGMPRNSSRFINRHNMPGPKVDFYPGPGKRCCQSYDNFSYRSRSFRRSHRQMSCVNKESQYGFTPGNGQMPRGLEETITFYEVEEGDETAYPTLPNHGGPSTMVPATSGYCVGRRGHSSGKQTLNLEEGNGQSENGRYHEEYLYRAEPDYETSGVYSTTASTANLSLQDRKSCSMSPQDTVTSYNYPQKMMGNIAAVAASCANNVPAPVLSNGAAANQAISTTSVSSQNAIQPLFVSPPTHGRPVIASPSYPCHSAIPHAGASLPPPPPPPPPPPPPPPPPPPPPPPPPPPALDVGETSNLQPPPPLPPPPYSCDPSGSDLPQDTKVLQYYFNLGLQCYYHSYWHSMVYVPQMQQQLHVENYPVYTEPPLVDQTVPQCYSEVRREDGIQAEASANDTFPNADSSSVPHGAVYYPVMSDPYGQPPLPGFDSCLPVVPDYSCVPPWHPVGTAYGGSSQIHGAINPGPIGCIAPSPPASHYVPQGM
Procedure, shortened: (§1)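 Average log2 ratios of fragment over vehicle were obtained by unpaired t-test from global-median-normalised Spectronaut label-free quantities. Proteins with ≥2 unique peptides were included. HEK293T lysate (495 µg per sample) was treated in triplicate with fragment at 200 µM or vehicle for 3 h, then with Biotin-Ahx-Ub-VS at 0.5 µM final for 1 h, and labelled DUBs were NeutrAvidin-enriched and run by diaPASEF LC-MS/MS.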

[2] = target: ATXN3 (UniProt P54252)
Procedure, shortened: as §1

[3] = target: T2, BAP1 (UniProt Q92560)
T2 sequence (whole entry): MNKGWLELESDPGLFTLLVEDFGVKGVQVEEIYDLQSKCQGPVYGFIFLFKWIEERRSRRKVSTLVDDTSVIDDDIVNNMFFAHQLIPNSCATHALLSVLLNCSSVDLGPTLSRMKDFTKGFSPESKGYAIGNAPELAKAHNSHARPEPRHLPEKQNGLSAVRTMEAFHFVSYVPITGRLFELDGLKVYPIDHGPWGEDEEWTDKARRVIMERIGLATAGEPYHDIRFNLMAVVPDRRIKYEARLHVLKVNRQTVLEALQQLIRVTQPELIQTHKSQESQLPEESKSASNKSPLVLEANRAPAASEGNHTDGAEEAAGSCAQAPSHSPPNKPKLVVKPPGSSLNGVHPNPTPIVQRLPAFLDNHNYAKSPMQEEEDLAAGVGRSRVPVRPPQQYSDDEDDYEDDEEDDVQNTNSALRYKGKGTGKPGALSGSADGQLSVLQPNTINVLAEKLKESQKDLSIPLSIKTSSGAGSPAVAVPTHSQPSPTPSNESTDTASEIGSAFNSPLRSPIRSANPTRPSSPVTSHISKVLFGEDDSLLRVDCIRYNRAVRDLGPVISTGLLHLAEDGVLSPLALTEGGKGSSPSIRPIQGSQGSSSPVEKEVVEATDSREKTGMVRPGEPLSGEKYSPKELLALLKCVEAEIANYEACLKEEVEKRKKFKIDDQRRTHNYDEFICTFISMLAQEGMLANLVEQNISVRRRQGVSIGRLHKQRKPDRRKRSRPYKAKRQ
Procedure, shortened: as §1

[4] = target: EIF3F (UniProt O00303)
Procedure, shortened: as §1

[5] = target: EIF3H (UniProt O15372)
Procedure, shortened: as §1

[6] = target: T3, FAM105A (UniProt Q9NUU6)
T3 sequence (whole entry): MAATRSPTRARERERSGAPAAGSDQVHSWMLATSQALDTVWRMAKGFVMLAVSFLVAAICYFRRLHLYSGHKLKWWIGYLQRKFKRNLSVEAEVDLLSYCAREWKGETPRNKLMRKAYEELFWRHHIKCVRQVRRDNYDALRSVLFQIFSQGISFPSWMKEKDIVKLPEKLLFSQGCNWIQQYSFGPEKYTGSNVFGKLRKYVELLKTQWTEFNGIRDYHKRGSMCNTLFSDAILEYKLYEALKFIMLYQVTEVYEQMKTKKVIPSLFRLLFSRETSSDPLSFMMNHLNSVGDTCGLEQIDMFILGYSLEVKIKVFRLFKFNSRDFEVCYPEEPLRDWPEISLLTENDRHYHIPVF
Procedure, shortened: as §1

[7] = target: OTUB1 (UniProt Q96FW1)
Procedure, shortened: as §1

[8] = target: T4, OTUD4 (UniProt Q01804)
T4 sequence (whole entry): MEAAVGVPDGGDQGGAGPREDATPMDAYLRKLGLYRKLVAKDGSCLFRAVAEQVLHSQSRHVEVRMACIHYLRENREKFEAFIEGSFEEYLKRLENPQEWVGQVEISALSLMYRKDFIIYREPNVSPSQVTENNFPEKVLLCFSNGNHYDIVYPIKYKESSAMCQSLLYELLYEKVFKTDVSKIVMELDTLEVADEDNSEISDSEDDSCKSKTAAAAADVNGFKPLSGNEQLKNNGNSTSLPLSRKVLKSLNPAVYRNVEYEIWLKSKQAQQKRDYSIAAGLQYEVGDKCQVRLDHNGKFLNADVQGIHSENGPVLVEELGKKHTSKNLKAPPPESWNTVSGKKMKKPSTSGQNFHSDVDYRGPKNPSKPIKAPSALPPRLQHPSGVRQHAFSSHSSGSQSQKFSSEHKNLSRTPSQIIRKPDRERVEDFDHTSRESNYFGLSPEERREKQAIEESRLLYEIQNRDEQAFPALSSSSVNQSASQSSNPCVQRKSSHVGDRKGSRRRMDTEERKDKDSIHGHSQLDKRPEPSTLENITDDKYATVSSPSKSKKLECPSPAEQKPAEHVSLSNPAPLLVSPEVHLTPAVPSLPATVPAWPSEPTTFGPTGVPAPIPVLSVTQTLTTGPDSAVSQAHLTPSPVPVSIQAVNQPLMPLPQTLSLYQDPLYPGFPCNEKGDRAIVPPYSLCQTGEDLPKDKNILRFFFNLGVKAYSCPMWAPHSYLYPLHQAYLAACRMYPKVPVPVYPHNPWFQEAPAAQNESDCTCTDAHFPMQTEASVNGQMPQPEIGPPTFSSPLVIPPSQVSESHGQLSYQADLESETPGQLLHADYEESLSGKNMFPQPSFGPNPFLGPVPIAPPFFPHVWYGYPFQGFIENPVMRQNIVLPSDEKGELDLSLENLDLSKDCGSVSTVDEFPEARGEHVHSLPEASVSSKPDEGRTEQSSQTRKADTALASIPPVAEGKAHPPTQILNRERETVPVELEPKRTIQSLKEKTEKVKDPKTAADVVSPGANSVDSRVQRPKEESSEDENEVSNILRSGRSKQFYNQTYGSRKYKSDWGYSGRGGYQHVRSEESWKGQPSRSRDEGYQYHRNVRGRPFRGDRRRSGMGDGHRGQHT
Procedure, shortened: as §1

[9] = target: T5, OTUD5 (UniProt Q96G74)
T5 sequence (whole entry): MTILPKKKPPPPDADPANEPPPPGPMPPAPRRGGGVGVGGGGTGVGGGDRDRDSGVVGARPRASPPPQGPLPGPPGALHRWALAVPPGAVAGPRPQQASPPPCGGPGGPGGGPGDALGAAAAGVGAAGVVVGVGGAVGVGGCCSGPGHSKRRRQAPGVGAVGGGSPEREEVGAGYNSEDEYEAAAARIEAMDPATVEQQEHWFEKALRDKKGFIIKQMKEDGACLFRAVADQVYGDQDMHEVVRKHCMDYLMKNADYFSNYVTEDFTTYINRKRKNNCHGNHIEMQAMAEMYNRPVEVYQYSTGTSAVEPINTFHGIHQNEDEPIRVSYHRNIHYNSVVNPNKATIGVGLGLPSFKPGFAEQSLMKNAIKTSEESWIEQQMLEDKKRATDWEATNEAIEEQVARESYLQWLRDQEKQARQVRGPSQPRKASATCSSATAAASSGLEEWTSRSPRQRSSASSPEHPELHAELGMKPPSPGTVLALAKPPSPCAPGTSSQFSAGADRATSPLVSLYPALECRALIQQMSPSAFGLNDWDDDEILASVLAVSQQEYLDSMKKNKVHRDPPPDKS
Procedure, shortened: as §1

Measured: log2 ratio of Biotin-Ahx-Ub-VS probe labelling

Sequence of EIF3F (O00303 whole entry): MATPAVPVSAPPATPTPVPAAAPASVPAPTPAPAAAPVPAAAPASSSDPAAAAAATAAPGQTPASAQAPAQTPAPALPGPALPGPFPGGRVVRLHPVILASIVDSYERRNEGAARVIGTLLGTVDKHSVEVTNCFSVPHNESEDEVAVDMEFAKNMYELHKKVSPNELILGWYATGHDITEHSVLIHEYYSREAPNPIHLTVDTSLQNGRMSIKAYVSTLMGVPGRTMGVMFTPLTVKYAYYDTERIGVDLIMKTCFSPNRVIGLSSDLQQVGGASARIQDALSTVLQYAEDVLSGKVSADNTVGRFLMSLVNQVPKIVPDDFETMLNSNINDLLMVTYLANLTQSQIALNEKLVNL
Sequence of EIF3H (O15372 whole entry): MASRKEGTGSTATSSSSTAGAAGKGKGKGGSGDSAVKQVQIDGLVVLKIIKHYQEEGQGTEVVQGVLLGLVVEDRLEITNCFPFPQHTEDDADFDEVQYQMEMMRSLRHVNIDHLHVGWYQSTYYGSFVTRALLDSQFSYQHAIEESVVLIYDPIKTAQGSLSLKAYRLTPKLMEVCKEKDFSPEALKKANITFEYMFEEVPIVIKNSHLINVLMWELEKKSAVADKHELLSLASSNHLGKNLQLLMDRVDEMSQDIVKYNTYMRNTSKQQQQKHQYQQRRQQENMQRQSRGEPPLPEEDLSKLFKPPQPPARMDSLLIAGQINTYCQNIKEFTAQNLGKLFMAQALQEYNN
Sequence of ATXN3 (P54252 whole entry): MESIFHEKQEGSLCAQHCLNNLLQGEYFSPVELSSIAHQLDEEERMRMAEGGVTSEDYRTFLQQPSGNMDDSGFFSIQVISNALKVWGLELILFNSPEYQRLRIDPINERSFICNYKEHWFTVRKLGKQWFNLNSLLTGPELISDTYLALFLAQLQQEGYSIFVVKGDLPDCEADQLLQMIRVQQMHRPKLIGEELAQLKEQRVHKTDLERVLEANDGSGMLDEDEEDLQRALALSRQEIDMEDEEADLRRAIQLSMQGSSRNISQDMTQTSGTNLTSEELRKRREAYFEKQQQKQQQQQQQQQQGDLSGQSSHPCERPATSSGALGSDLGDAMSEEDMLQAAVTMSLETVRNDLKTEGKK
Sequence of OTUB1 (Q96FW1 whole entry): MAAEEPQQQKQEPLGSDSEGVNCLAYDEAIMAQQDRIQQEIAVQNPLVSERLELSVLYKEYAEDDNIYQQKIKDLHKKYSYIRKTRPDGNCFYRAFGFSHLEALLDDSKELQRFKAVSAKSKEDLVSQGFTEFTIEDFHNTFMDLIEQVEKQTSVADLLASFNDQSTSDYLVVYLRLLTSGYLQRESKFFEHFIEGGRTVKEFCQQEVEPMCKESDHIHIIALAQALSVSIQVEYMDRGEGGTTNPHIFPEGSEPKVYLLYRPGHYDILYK

O=C(CCl)N1CCCCCC1c1ncon1 (centres undefined)
inactive: [1] 0.0534 | [2] -0.268 | [3] -0.409 | [4] 0.0211 | [5] 0.132 | [6] 0.156 | [7] 0.099 | [8] -0.759 | [9] -0.654
